# Compound activity as filed in PubChem.
# The list is not random: actives were taken first. Their share in the collection is about 2.5%.
# Casp6 inh – human caspase-6 inhibitors, primary screen, biochemical, VEID-R110 fluorescence, single point, set 2; P55212; inhibition, % at 12.5 µM; 350,000 compounds, 0.53% hits; AID 686996, 2013; purified caspase-6, Z-VEID-R110 cleavage fluorescence;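 active = mean inhibition across replicates at least about 35%, with every replicate also reaching that limit, limit read from the data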;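 also: 0% = median of neutral control wells and 100% = no fluorescence left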
# NSD2 inh – NSD2 histone methyltransferase inhibitors, primary screen, biochemical, AlphaScreen, single concentration, set 2; Histone-lysine N-methyltransferase NSD2 (Homo sapiens), O96028; NSD2 peptide methylation, 120 min; inhibition, % at 12.5 µM; 310,000 compounds, 0.54% hits; in the data active = inhibition above about 50%
# rRNA inh HTS – reduced GFP signal of wild-type E. coli, primary screen, bacterial rRNA inhibitor project, GFP/RFP fluorescence, OD600, single point. E. coli WT GFP vs humanized-ribosome RFP mutants, 24 h; hits give low values; DMSO median 0, no signal -100. GFP signal change (wild-type ribosome), % (no concentration beside the values). 350,000 compounds, 1.6% hits. AID 720706, 2013;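 active = significant combined selectivity score with lowered wild-type GFP, culture density cut under 30%, mutant RFP and density less affected; inactive = any of these conditions unmet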
# RAD52 inh – RAD52 DNA annealing inhibitors, primary screen, biochemical, FRET, single point, set 2; DNA repair protein RAD52 homolog (Homo sapiens), P43351; recombinant RAD52 DNA annealing, FRET fluorescence; inhibition, % at 18.7 µM; 360,000 compounds, 0.46% hits;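 active = every replicate showing at least 50% inhibition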
# AF4-AF9 inh – inhibitors of AF4 peptide binding to AF9, primary screen, biochemical, AlphaScreen, biotin-AF4 peptide, FLAG-AF9, single point. inhibition, % at 10 µM. 350,000 compounds, 0.47% hits. AID 651704, 2012;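 active = every replicate reaching a set inhibition limit, whatever the replicate mean, cut at about 25% in these data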;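 also: 0% = plate neutral control median and 100% = total signal loss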
# Target sequence (P42568 whole entry, looked up): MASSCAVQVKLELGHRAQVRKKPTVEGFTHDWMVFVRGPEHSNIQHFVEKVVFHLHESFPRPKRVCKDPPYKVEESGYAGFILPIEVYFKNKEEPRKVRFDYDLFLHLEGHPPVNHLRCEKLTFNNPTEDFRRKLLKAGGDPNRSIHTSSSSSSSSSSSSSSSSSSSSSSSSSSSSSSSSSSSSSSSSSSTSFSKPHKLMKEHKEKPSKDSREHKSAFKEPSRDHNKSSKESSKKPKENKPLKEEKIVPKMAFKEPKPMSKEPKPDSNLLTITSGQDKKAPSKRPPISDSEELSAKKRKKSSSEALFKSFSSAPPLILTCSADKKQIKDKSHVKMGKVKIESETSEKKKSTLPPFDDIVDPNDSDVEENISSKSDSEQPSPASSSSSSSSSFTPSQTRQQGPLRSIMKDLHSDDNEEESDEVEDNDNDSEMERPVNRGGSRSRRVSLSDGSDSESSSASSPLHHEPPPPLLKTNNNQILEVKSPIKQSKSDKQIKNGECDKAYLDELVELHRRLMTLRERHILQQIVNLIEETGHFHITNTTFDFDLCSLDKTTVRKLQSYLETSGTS
# AlphaScreen intf – AlphaScreen signal interference counter-screen, dose response, artefact control, biochemical, cherry-picked samples, luminescence | AC50, µM (highest dose often 12 µM), inactives show at the top dose activity change, negative = inhibition | shares compounds with AF4-AF9 inh | 530 compounds, 45% hits | AID 720494, 2013; cut-off not given, nearly all actives have AC50 up to about 14 µM
# Active calls of the source: *; nt = no result shown.
SMILES,Casp6 inh,NSD2 inh,rRNA inh HTS,RAD52 inh,AF4-AF9 inh,AlphaScreen intf
CN(C)c1ccc(C=c2c3ccccc3n3c2c2ccccc2[n+]3C)cc1,-26.2,nt,nt,45.1,51.1*,3.45µM*
OC[C@H]1Nc2ccc(C#Cc3ccc(F)cc3)cc2[C@@H]2[C@H]1CCN2Cc1nccs1,nt,nt,1.5,nt,nt,nt
CCn1c(C)c(C(C)=O)c(N2CCN(c3ccc(OC)cc3)CC2)nc1=S,22.2,nt,0.1,36.4,31.6*,-24.3%
CO[C@H]1CN(C)C(=O)c2ccc(NS(=O)(=O)c3ccccc3)cc2OC[C@@H](C)N(Cc2cccnc2)C[C@H]1C,1.0,nt,-0.4,19.3,-1.1,nt
O=C(c1ccccn1)N1CC2(C1)[C@H](c1ccccc1)[C@H](CO)N2C(=O)C1CCC1,-1.9,nt,-0.9,-3.5,-0.7,nt
C[C@@H]1CN([C@H](C)CO)C(=O)Cc2cc(N(C)C)ccc2O[C@H]1CN(C)Cc1ccc(Oc2ccccc2)cc1,-0.3,nt,-33.9,35.4,43.2*,-39.5%
C[C@H]1CN([C@@H](C)CO)C(=O)Cc2cc(NC(=O)Nc3ccc4c(c3)OCO4)ccc2O[C@@H]1CN(C)S(=O)(=O)c1cn(C)cn1,nt,nt,1.1,nt,nt,nt
Nc1[nH]n(-c2ccccc2)c(=O)c1N=Nc1ccc2c(c1)OCCO2,0.7,20.6,-15.9,-4.9,39.3*,-21.9%
CC1Sc2ccc(C(=O)Nc3ncccc3O)cc2NC1=O (centres undefined),2.3,-0.4,3.7,-15.2,1.4,nt
Cc1nc2ccccc2n1Cc1ccccc1,-0.8,-1.4,-6.9,-16.4,1.4,nt
CC(/C=C/c1ccc(O)cc1)=NNc1ccccc1,1.0,-27.0,-21.2*,-18.9,3.6,nt
CN(C)c1ccc(C=c2c3cc(O)ccc3n3c2cc(-c2ccccc2)[n+]3C)cc1,95.2*,42.9,19.8,-42.2,77.8*,2.46µM*
CNS(=O)(=O)c1cccc(C(=O)OCC(=O)c2c(N)n(Cc3ccccc3)c(=O)n(C)c2=O)c1,2.2,1.9,-26.0*,-10.6,0.3,nt
Cc1ccc(S(=O)(=O)NC(=O)Nc2ccc(N(C)C)cc2)cc1,26.6,17.1,5.3,4.0,34.6*,-28.0%
COc1cc2c(cc1[N+](=O)[O-])-c1ccccc1C2,-0.7,0.8,nt,-21.1,-1.8,nt
Cc1noc(C)c1COc1cccc(C(=O)Oc2ccc3c(c2)OCO3)c1,-1.6,-2.9,-35.2*,-7.9,nt,nt
S=C(c1ccc(-c2cccc(Cl)c2)o1)N1CCOCC1,4.3,5.9,0.0,-7.6,29.5*,-12.4%
CCCN(C)C[C@H]1OCCCC[C@@H](C)Oc2ccc(NC(=O)Nc3ccc(F)cc3)cc2C(=O)N([C@H](C)CO)C[C@@H]1C,-0.8,nt,2.4,28.4,-0.4,nt
O=[N+]([O-])c1ccccc1/C=C/C=N/N1CCCCC1,-0.1,13.4,-4.2,-11.4,26.5*,12.9µM*
CCOC(=O)N1C/C(=C\c2ccccc2)C(=O)/C(=C/c2ccccc2)C1,6.6,1.3,-10.5,-5.5,3.7,nt
CN(C)CC#Cc1ccc([C@@H]2[C@H](CO)N3CCCCN(C(=O)CN(C)C)C[C@@H]23)cc1,0.3,nt,5.8,87.8*,8.4,nt
CCCN1CCCCC(NC(=O)COCc2ccccc2)C1=O (centres undefined),0.4,nt,-0.2,-23.7,nt,nt
CCC(=O)NC(c1ccccc1)c1c(O)ccc2ccccc12 (centres undefined),-2.4,-0.4,-32.5*,-7.8,-2.2,nt
S=c1[nH]cnc2scc(-c3ccc(Cl)cc3)c12,4.2,1.8,-51.2*,-18.3,-3.3,nt
O=C(C[C@H]1C[C@H]2c3cc(NC(=O)Nc4ccccc4F)ccc3O[C@H]2[C@H](CO)O1)NCc1ccncc1,-2.2,nt,-0.5,-6.9,-0.6,nt
SMILES,Casp6 inh,NSD2 inh,rRNA inh HTS,RAD52 inh,AF4-AF9 inh,AlphaScreen intf
COc1ccc(N2CCN(CCCNC(=O)CCC(=O)N3CCOc4ccc(Cl)cc43)CC2)cc1,-36.8,24.3,-6.9,10.1,38.4*,12µM*
CCCNC(=O)C[C@H]1C[C@@H]2c3cc(NC(=O)NC4CCCCC4)ccc3O[C@@H]2[C@@H](CO)O1,6.7,nt,-3.1,-0.6,1.8,nt
Nc1ccc(O)c2c1C(=O)c1ccccc1C2=O,12.8,nt,-0.6,-16.0,37.8*,-30.9%
C[C@H]1CN([C@@H](C)CO)C(=O)c2cc(NC(=O)Cc3ccccc3)ccc2O[C@@H]1CN(C)Cc1ccc(-c2ccccc2)cc1,nt,nt,-7.3,nt,nt,nt
CN=c1scc(-c2ccc(OC)cc2)n1/N=C(\C)c1cccnc1,1.6,8.0,-52.4,-37.2,48.2*,11.4µM*
COCCCNCC(O)COc1cccc2[nH]c(C)cc12 (centres undefined),-78.4,nt,17.9,26.9,51.5*,-21.6%
CCCCOc1ccc2c(c1)C(=O)c1cc(O)ccc1-2,3.2,16.7,5.8,-7.9,33.2*,-1.9%
CCc1cccc(NC(=O)CCCCCC2NC(=O)NC2C)c1 (centres undefined),-2.6,nt,7.0,-8.5,94.5*,0.29µM*
COc1ccc(/C=C/c2ccc3ccccc3[n+]2C)cc1OC,nt,9.9,nt,nt,nt,nt
CO[C@@H]1CN(C)C(=O)c2cc(NS(C)(=O)=O)ccc2OC[C@@H](C)N(Cc2ccccn2)C[C@@H]1C,nt,nt,1.6,nt,nt,nt
COC1=C/C(=C/c2c(N)n3nc(CC(=O)N4CCCC4)sc3nc2=O)C=CC1=O,1.4,5.9,-3.0,-230.7,-5.6,nt
COc1ccc(OC)c(NC2=C(Cl)C(=O)N(Cc3ccccc3)C2=O)c1,1.4,6.8,nt,-10.1,27.2*,nt
O=[N+]([O-])c1ccc(/C=N/Nc2ccnc3cc(Cl)ccc23)o1,2.0,11.4,-64.2,-10.5,27.6*,-29.0%
Cn1c(-c2cccc(Br)c2)cnc1NCc1ccccc1O,2.1,3.6,4.0,2.9,26.2*,nt
COC(=O)CC1COc2ccccc2N1C(=O)c1ccc(Cl)cc1 (centres undefined),nt,-2.2,nt,nt,nt,nt
CN(C)c1ccc(NC(=S)NC23CC4CC(CC(C4)C2)C3)cc1,9.9,8.3,-6.9,-13.9,43.5*,-29.1%
CCOc1cc(N2CCOCC2)c(OCC)cc1NC(=O)c1ccc2ccccc2n1,2.9,22.3,7.6,-28.3,37.6*,-30.8%
CCCn1cnc2cc(NCc3ccccn3)ccc21,2.4,nt,1.7,1.5,42.5*,nt
COc1ccc(S(=O)(=O)/N=C2\C=C(Nc3ccc(O)cc3)C(=O)c3ccccc32)cc1,78.2*,50.9*,-45.5,3.8,40.6*,2.69µM*
CN1c2ccc(C3=CCCCC3)cc2[C@H]2[C@H](CCN2C(=O)C2CCCC2)[C@@H]1CO,-2.4,nt,-4.3,-11.6,1.9,nt
CN(C)c1cc2c3ccccc3n(C)c2cc1N,-2.0,18.6,3.0,9.1,27.7*,-23.0%
